# Test results as given in PubChem BioAssay (EPA / NIEHS).
# Results filed as inconclusive are left out. Active and inactive are the calls of the source. How the source made its calls: active means hit-call score of the fitted dose curve at least 0.9, where 1 is the maximum; inconclusive means response in the unintended direction; inactive means score below 0.9.
# Biological target: human Casein Kinase 1-delta (CK1D), CSNK1D (gene 1453) (UniProt P48730)
# Assay: NVS_ENZ_hCK1D: NovaScreen (NVS) Enzymatic Assay for human Casein Kinase 1-delta (CK1D) (AID 2283148)
# Protocol: NVS_ENZ_hCK1D is a biochemical, single-readout assay that uses extracted gene-proteins in a cell-free assay. Measurements were taken 1 hour after chemical dosing in a 384-well plate.NVS_ENZ_hCK1D is one of one assay component(s) measured or calculated from the NVS_ENZ_hCK1D assay. It is designed to make measurements of enzyme activity, a form of enzyme reporter, as detected with fluorescence intensity signals by Fluorescence and electrophoretic mobility shift technology.Data from the assay component NVS_ENZ_hCK1D was analyzed into 1 assay endpoint. This assay endpoint, NVS_ENZ_hCK1D, was analyzed in the positive analysis fitting direction relative to DMSO as the negative control and baseline of activity. Using a type of enzyme reporter, loss-of-signal activity can be used to understand changes in the enzymatic activity as they relate to the gene CSNK1D. Furthermore, this assay endpoint can be referred to as a primary readout, because this assay has produced multiple assay endpoints where this one serves a enzymatic activity function. To generalize the intended target to other relatable targets, this assay endpoint is annotated to the kinase intended target family, where the subfamily is serine/threonine kinase.
# Binding assays used specific radioligands (tritiated, iodinated) with non-radioactive competitive displacement ligands in agonist or antagonist protocols (as indicated) and various reference compounds and inhibitors to titrate specific binding to receptors and transporters. Most enzyme assays (CYPs, kinases, phosphatases, proteases, HDACs) used recombinant protein and specific substrates (fluorescence mostly, some colorimetric and radioactive) and inhibitors, followed by a biochemical separation of substrate and product. All assays for the biochemical HTS were initially run in duplicate at a single concentration (10 uM for CYP450 assays and 25 uM for all others). Assay-chemical combinations meeting a pre-defined threshold (e.g., 30% inhibition and other criteria defined below) were then run in singleton concentration-response format with maximum concentration of 20 uM for CYPs and 50 uM for all others. Each assay was run with positive and negative controls, and concurrent controls on every plate. The follow-up (secondary) screen tested active chemical-pairs in concentration series, as well as a few additional assays not tested in the primary screen, some selected negative inactives, and several cases re-run in the concentration series for confirmatory purposes.
# Chain of human Casein Kinase 1-delta (CK1D), CSNK1D (gene 1453) (P48730 whole entry, looked up): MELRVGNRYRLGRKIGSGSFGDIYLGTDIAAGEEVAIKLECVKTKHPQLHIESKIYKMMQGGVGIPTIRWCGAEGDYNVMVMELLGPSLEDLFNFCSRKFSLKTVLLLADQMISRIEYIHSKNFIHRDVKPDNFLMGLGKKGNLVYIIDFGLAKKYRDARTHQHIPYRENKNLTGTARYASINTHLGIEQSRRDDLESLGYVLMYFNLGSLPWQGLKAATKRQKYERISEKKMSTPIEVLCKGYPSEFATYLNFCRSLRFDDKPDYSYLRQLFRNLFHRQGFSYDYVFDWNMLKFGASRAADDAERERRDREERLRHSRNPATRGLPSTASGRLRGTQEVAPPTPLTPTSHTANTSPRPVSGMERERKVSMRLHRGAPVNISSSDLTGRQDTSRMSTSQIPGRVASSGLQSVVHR
SMILES,outcome,AC50
c1ccc2ccccc2c1,inactive,–
Oc1ccc2ccccc2c1,–,24.1 µM (active)
CC(=O)N1CCN(c2ccc(OC[C@H]3CO[C@](Cn4ccnc4)(c4ccc(Cl)cc4Cl)O3)cc2)CC1,inactive,–
O=C(Nc1ccc(Cl)cc1)Nc1ccc(Cl)c(Cl)c1,inactive,–
CC/C(=C(/CC)c1ccc(O)cc1)c1ccc(O)cc1,inactive,–
O=C1c2ccccc2C(=O)N1CCc1noc(-c2ccc(CN3CCCCCC3)s2)n1,inactive,–
CCN(Cc1cccc(S(=O)(=O)O)c1)c1ccc(C(=C2C=CC(=[N+](CC)Cc3cccc(S(=O)(=O)O)c3)C=C2)c2ccccc2S(=O)(=O)[O-])cc1,inactive,–
c1ccc2n[nH]nc2c1,–,25 µM (active)
O=C(O)Cc1cc(I)c(Oc2ccc(O)c(I)c2)c(I)c1,inactive,–
CN(C[C@@H](CC[N+]12CCC(C3CCCCC3)(CC1)CC2)c1ccc(Cl)c(Cl)c1)C(=O)c1cc(C(F)(F)F)cc(C(F)(F)F)c1,inactive,–
O=CCCCC=O,inactive,–
COc1cc(C(=O)NC2CCN(C)CC2)ccc1Nc1ncc2c(n1)N(C1CCCC1)CC(F)(F)C(=O)N2C,–,18.1 µM (active)
